Experimental data taken from PubChem BioAssay AID1159580 (chemical genetic matrix, 2015).
The campaign covered roughly 5,500 compounds. About 2,000 (36%) were called active. Not shown: some 18% with an inconclusive outcome. Cut-off read from the data, not from the text of the source: active = normalized growth mostly below about 0.91 (no sharp cut-off); inconclusive = no clear call, values can overlap the other calls; inactive = mostly above about 0.92. The list shows a part of the results.

Assay: chemical genetic growth profiling, strain panel (AID 1159580);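 note: tested at 20 µM; growth read once vehicle control cultures reached saturation at 30 °C; 1 = growth at the plate median or of vehicle wells; lower values mean less growth of the strain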
Details: S. cerevisiae deletion strains, growth OD

Measured: normalized growth

CC1CC2C3CCC4=CC(=O)C=CC4(C)C3(F)C(O)CC2(C)C1(O)C(=O)CO (centres undefined)
inactive: locus YAL040C, strain CLN3, active compounds read low 0.987 | locus YDR363W, strain ESC2, active compounds read low 0.955 | locus YER002W, strain NOP16, active compounds read low 1 | locus YGR078C, strain PAC10, active compounds read low 1.02 | locus YNL175C, strain NOP13, active compounds read low 1.01 | locus YNL197C, strain WHI3, active compounds read low 0.999 | locus YNL224C, strain SQS1, active compounds read low 1.01 | locus YOR083W, strain WHI5 (second series), active compounds read low 1.01

Fc1cc(I)ccc1Nc1ccnc2cc(Cl)ccc12
inactive: locus YAR019C, strain CDC15, active compounds read low 0.977 | locus YBL105C, strain PKC1, active compounds read low 0.975 | locus YBR135W, strain CKS1, active compounds read low 0.981 | locus YBR136W, strain MEC1, active compounds read low 0.989 | locus YBR160W, strain CDC28, active compounds read low 0.978 | locus YDL017W, strain CDC7, active compounds read low 0.977 | locus YDL028C, strain MPS1, active compounds read low 0.979 | locus YDL101C, strain DUN1, active compounds read low 0.981 | locus YDL108W, strain KIN28, active compounds read low 0.986 | locus YDL132W, strain cdc53, active compounds read low 0.986 | locus YDL214C, strain PRR2, active compounds read low 0.911 | locus YDR052C, strain DBF4, active compounds read low 0.968 | locus YDR054C, strain cdc34, active compounds read low 0.974 | locus YDR226W, strain ADK1, active compounds read low 0.993 | locus YDR477W, strain SNF1, active compounds read low 0.949 | locus YER123W, strain YCK3, active compounds read low 0.901 | locus YER133W, strain GLC7, active compounds read low 0.948 | locus YFL009W, strain cdc4, active compounds read low 0.978 | locus YFL029C, strain CAK1, active compounds read low 0.98 | locus YFR003C, strain YPI1, active compounds read low 0.991 | locus YFR019W, strain FAB1, active compounds read low 0.943 | locus YFR028C, strain CDC14, active compounds read low 0.981 | locus YGR040W, strain KSS1, active compounds read low 0.918 | locus YGR052W, strain FMP48, active compounds read low 1.06 | locus YGR092W, strain DBF2, active compounds read low 0.954 | locus YHR079C, strain IRE1, active compounds read low 1 | locus YHR082C, strain KSP1, active compounds read low 0.974 | locus YHR205W, strain SCH9, active compounds read low 0.93 | locus YIL147C, strain SLN1, active compounds read low 0.981 | locus YJL095W, strain BCK1, active compounds read low 0.939 | locus YJL128C, strain PBS2, active compounds read low 0.978 | locus YJL157C, strain FAR1, active compounds read low 0.954 | locus YJR016C, strain ILV3, active compounds read low 0.975 | locus YJR066W, strain TOR1 (second series), active compounds read low 0.953 | locus YJR066W, strain TOR1, active compounds read low 0.958 | locus YKL048C, strain ELM1, active compounds read low 0.94 | locus YKL067W, strain YNK1, active compounds read low 0.934 | locus YKL101W, strain HSL1, active compounds read low 0.932 | locus YKL193C, strain SDS22, active compounds read low 0.991 | locus YKL203C, strain TOR2, active compounds read low 0.976 | locus YLR113W, strain HOG1, active compounds read low 0.915 | locus YLR133W, strain CKI1, active compounds read low 0.933 | locus YLR403W, strain SFP1, active compounds read low 0.95 | locus YML070W, strain DAK1, active compounds read low 0.933 | locus YMR001C, strain CDC5, active compounds read low 0.985 | locus YMR205C, strain PFK2 (second series), active compounds read low 0.937 | locus YMR277W, strain FCP1, active compounds read low 0.984 | locus YNL006W, strain LST8, active compounds read low 0.998 | locus YNL020C, strain ARK1, active compounds read low 0.912 | locus YNL161W, strain CBK1, active compounds read low 0.983 | locus YNL183C, strain NPR1, active compounds read low 0.957 | locus YNL207W, strain RIO2, active compounds read low 0.984 | locus YNL222W, strain SSU72, active compounds read low 0.996 | locus YNL307C, strain MCK1 (second series), active compounds read low 0.91 | locus YOL078W, strain AVO1, active compounds read low 0.981 | locus YOL136C, strain PFK27, active compounds read low 0.925 | locus YOR061W, strain CKA2, active compounds read low 0.966 | locus YOR119C, strain RIO1, active compounds read low 1.02 | locus YOR231W, strain MKK1, active compounds read low 0.95 | locus YOR329C, strain SCD5, active compounds read low 0.986 | locus YPL031C, strain PHO85, active compounds read low 0.911 | locus YPL153C, strain RAD53, active compounds read low 0.923 | locus YPL204W, strain HRR25, active compounds read low 0.912 | locus YPL209C, strain IPL1, active compounds read low 0.983 | locus YPL256C, strain CLN2, active compounds read low 0.951 | locus YPR025C, strain CCL1, active compounds read low 0.986 | locus YPR106W, strain ISR1, active compounds read low 0.973 | locus YPR111W, strain DBF20, active compounds read low 0.972 | strain NNK1, active compounds read low 0.973 | strain TSCII, active compounds read low 0.982
active: locus YHR030C, strain SLT2, active compounds read low 0.841
